Bioassay records: PubChem BioAssay, The Scripps Research Institute Molecular Screening Center
FXN GAA850 act: increases GAA850 frataxin promoter reporter activity. HEK293 lucGAA850 FXN promoter luciferase reporter, 24 h; percent of 10 µM SAHA response. activation, % at 6 µM. 0.56% of 360,000 active. AID 540364;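 active means activation above the average of all compounds screened plus 3 SD, cutoff fixed separately per campaign, cut at about 7.5% in these data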
hcDAF12 agonist: activates DAF-12 receptor from parasite H. contortus; HEK293 hcDAF-12 lit1-tk-luc reporter, luminescence; 0% DMSO, 100% Δ7-dafachronic acid; activation, % at 6.8 µM; 1.4% of 370,000 active;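 active means activation above the mean of all tested compounds plus 3 SD, cut at about 5.5% in these data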
hgDAF-12 ag: hgDAF-12 agonism, primary luciferase screen; HEK293 GAL4-hgDAF12 UAS-luciferase reporter, agonist luminescence; normalized to butyrate control; activation, % at 6.8 µM; 1.8% of 370,000 active; AID 687014;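 active means activation above a cutoff set at the mean of all screened compounds plus 3 SD, cut at about 10% in these data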
DAX1 inh-1: NR0B1 (DAX1) inhibition. P51843. HEK293 Gal4-DAX1 luciferase reporter, luminescence. inhibition, % at 6.75 µM. 0.99% of 340,000 active. AID 504766;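 active means inhibition above the mean over all tested compounds plus 3 SD, cut at about 4.2% in these data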;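 further: inhibition shows as a rise in luminescence from relieved DAX1 repression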
Target sequence (P51843 207-470 limits assumed): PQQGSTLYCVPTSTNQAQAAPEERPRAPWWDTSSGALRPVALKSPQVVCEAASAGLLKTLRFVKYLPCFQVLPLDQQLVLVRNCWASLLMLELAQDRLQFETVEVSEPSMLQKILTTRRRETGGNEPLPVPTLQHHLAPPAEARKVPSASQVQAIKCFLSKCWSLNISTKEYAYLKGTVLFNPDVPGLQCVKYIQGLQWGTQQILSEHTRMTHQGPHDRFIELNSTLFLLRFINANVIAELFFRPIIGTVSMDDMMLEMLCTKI
ssDAF12 agonist: activators of S. stercoralis DAF-12 nuclear receptor; HEK293 ssDAF-12/GRIP1 lit1-tk-luc reporter, luminescence; % of 3 µM dafachronic acid response; activation, % at 6.8 µM; 1% of 370,000 active; AID 652126;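 active means activation above the mean over all tested compounds plus 3 SD, cut at about 0.9% in these data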
DAX1 inh-2: blocks DAX1 repression of SF-1 activated StAR promoter | HEK293T StAR-luciferase reporter, SF-1/DAX-1 repression relief | 1.1% of 370,000 active | inhibition, % at 6.8 µM | AID 652010;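 active means inhibition above the mean over all tested compounds plus 3 SD, cut at about 3.6% in these data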;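 further: higher inhibition means more luminescence from relief of DAX-1 repression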
GAA30 counter: counter-screen for GAA850 frataxin promoter activators: GAA30 promoter activation | shares compounds with FXN GAA850 act | HEK293 lucGAA30 FXN promoter luciferase, 24 h; DMSO = 0%, 5 µM ipriflavone = 100% | activation, % at 6 µM | 66% of 1,900 active | AID 588350;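 active means mean activation above the mean of solvent-only control wells plus 3 SD, cut at about 22% in these data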;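 further: counterscreen of GAA850 promoter hits where activity marks nonselective or luminescence artifacts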
GAA850 confirm: GAA850 FXN promoter activation confirmation; activation, % at 6 µM; shares compounds with FXN GAA850 act; HEK293 lucGAA850 FXN promoter luciferase reporter, 24 h; 100% = activation by SAHA; 86% of 1,900 active;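 active means mean activation above a set limit taken from the primary screen, cut at about 8% in these data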
Numbers stand for hits; 0 = inactive; - = no result shown. Compounds with a hit are over-represented: about 4.5% of the library has one in this group of screens.

SMILES | FXN GAA850 act | hcDAF12 agonist | hgDAF-12 ag | DAX1 inh-1 | ssDAF12 agonist | DAX1 inh-2 | GAA30 counter | GAA850 confirm
CC(=O)Nc1ccc2c(c1)Cc1c-2cc(Br)c(N)c1Br | 7.6 | 0 | 0 | 0 | 0 | 0 | 62.9 | 28.5
CCN(CC)c1ccc(-c2nn3c(-c4ccccc4Cl)nnc3s2)cc1 | - | 0 | 0 | - | 0 | 0 | - | -
CC1(C)CC(=O)C=C(Nc2ccc(Cl)cc2)C1 | 0 | 0 | 0 | 0 | 0 | 0 | - | -
CCCC(=O)N1CCN(c2ccc(NC(=O)c3ccc([N+](=O)[O-])o3)cc2Cl)CC1 | 7.9 | 0 | 0 | 0 | 0 | 0 | 0 | 24.5
O=C(COC(=O)c1ccccc1Br)Nc1ccc(F)cc1 | 0 | 0 | 0 | 0 | 0 | 0 | - | -
COc1cc(/C=C/C(=O)c2ccc([N+](=O)[O-])o2)ccc1O | 12 | 0 | 0 | 0 | 0 | 0 | 0 | 0
O=C(C1CCCN1S(=O)(=O)c1ccc(Cl)s1)N1CCN(c2ccccc2)CC1 (stereo unspecified) | - | 0 | 0 | - | 0 | 0 | - | -
CC1(Cc2ccc(C(F)(F)F)nc2)C(=O)Nc2cc(-c3ccccc3Cl)ccc21 (stereo unspecified) | 14 | 0 | 0 | - | 0 | 0 | 0 | 14
Clc1ccc(Cc2nc(-c3cccnc3)no2)cc1 | 0 | 0 | 0 | 0 | 0 | 0 | - | -
COCCn1c(SCC(=O)Nc2ccc(NC(C)=O)cc2)nc2ccccc2c1=O | 0 | 0 | 0 | 0 | 0 | 0 | - | -
CC1=CC(=C2C(=O)c3ccccc3C2=O)C=C(C)N1C | 8.2 | 0 | 0 | 0 | 0 | 0 | 111 | 34
COc1ccc(N2C(=O)C3C(C2=O)C(C(=O)c2ccc(Cl)cc2)N2CCCC32)cc1 (stereo unspecified) | 8.4 | 0 | 0 | 0 | 0 | 0 | 0 | 0
CCOCCCNC(=O)/C(C#N)=C/c1ccc([N+](=O)[O-])o1 | 11 | 0 | 0 | 0 | 0 | 0 | 0 | 0
CCOC(=O)N/N=C/c1c(C)nn(-c2ccccc2Cl)c1Cl | 8.2 | 0 | 11.1 | 0 | 0 | 0 | 92.9 | 34.4
Cc1ccc(C(=O)Nc2ccc3c(c2)OCCO3)cc1 | 0 | 0 | 0 | 0 | 0 | 0 | - | -
Cc1cccc(N2C(=O)N3[C@H](c4ccc(Br)cc4)[C@@H]4C(=O)N(C(C)(C)C)C(=O)[C@@H]4[C@]3(Cc3ccc(Cl)cc3)C2=O)c1 | 10 | 0 | 0 | 0 | 0 | 0 | 0 | 17
Cc1ccc(N2CC(NS(=O)(=O)c3cccnc3)CC2=O)cc1C (stereo unspecified) | 0 | 0 | 0 | 0 | 0 | 0 | - | -
COc1ccc(CCN2C(=O)c3[nH]nc(-c4ccccc4O)c3C2c2ccccc2)cc1OC (stereo unspecified) | 13.3 | 0 | 0 | 0 | 0 | 0 | 0 | 8.9
CC(=O)Nc1cccc(NC(=S)Nc2cccc(Cl)c2Cl)c1 | 0 | 0 | 0 | 0 | 0 | 0 | - | -
O=C(Nc1ccc(N2CCOCC2)c(Cl)c1)c1ccc([N+](=O)[O-])o1 | 11.2 | 0 | 0 | 0 | 0 | 0 | 117.6 | 56.0
COc1ccc(/C=N/NC(=O)C(C)n2nnc3ccccc32)cc1OC (stereo unspecified) | 8.5 | 0 | 0 | 0 | 0 | 0 | 0 | 10.8
CSc1ccccc1OCc1cc(C(=O)N2CCN(c3ccccc3)CC2C)no1 (stereo unspecified) | 0 | 0 | 0 | 0 | 0 | 0 | - | -
O=C(NC12CC3CC(CC(C3)C1)C2)OCCNC1CCCCC1 | 15.3 | 0 | 0 | 0 | 0 | 0 | 22.7 | 10.2
O=C(NC(=S)Nc1cccnc1Cl)c1ccco1 | 7.8 | 0 | 0 | 0 | 0 | 0 | 64 | 20
CCOC(=O)c1ccc(NC(=O)c2ccccc2)cc1 | 8.0 | 0 | 10.8 | 0 | 0 | 0 | 78.6 | 33.0
SMILES | FXN GAA850 act | hcDAF12 agonist | hgDAF-12 ag | DAX1 inh-1 | ssDAF12 agonist | DAX1 inh-2 | GAA30 counter | GAA850 confirm
Nc1nc2ccccc2cc1-c1cccs1 | 7.8 | 0 | 0 | 5.4 | 0 | 0 | 90 | 34
COc1ccc([C@@H]2[C@@H]3C(=O)N(C(C)(C)C)C(=O)[C@@H]3[C@]3(CC(C)C)C(=O)N(c4cccc(F)c4)C(=O)N23)cc1 | 15 | 0 | 0 | 0 | 0 | 0 | 46 | 16
COC(=O)[C@]12C[C@H](CC(=O)NCC3CCCCC3)C(=O)N(Cc3ccc4c(c3)OCO4)C1=C[C@H](COCc1ccccc1)O[C@@H]2C | - | 0 | 0 | - | 0 | 0 | - | -
COc1ccc(-c2nc(Cn3c(SCc4cccc(F)c4)nc4ccncc43)c(C)o2)cc1OC | 12 | 0 | 0 | 0 | 0 | 0 | 0 | 0
c1ccc2nc3c(nc2c1)CCCC3 | 0 | 0 | 0 | 0 | 0 | 0 | - | -
Oc1ccc(Nc2ccnc3cc(Cl)ccc23)cc1 | 10 | 0 | 0 | 0 | 0 | 0 | 39 | 11
O=C(Cn1nnc2ccccc21)OCc1ccccc1 | 0 | 0 | 0 | 0 | 0 | 0 | - | -
CC(=O)Nc1ccc(NC(=O)COc2ccc(Br)cc2C)cc1 | 0 | 0 | 0 | 0 | 0 | 0 | - | -
CC(C)CNC(=O)c1ccccc1NC(=O)c1ccccc1N(C)S(=O)(=O)c1ccccc1 | 13.2 | 0 | 0 | 0 | 0 | 0 | 0 | 0
C[N+](C)(C)CC/C=C1/c2ccccc2CSc2ccccc21 | 0 | 0 | 0 | 0 | 0 | 0 | - | -
O=C(O)c1cccc([N+](=O)[O-])c1C(=O)Nc1cccc2ccccc12 | 0 | 0 | 0 | 0 | 0 | 0 | - | -
C#CCNC(=O)C[C@H]1C(=O)N(CCCOC)C2=CCCC[C@@]21C(=O)OCC | - | 0 | 0 | - | 0 | 0 | - | -
CCCNC(=O)c1ccccc1NC(=O)c1ccccc1N(C)S(=O)(=O)c1ccccc1 | 13.6 | 0 | 0 | 0 | 0 | 0 | 0 | 19.0
COc1ccc(-c2nnc(Nc3nc4c(OC)cccc4s3)o2)c(OC)c1 | 9.0 | 0 | 0 | 0 | 0 | 0 | 0 | 23
COc1ccc(CNC(=O)c2c(-c3cc(Cl)c(OC)c(Cl)c3)noc2C)cc1 | 10 | 0 | 0 | 0 | 0 | 0 | 0 | 11
COc1cc(/C=C/C(=O)O)ccc1O | 16 | 0 | 0 | 0 | 0 | 0 | 0 | 0
CC(C)(C)OC(=O)NCCc1ccccc1/C=C/S(=O)(=O)NC1CCCC1 | - | 0 | 0 | - | 0 | 0 | - | -
Cc1c(C(=O)NCC2CCCO2)sc2nc(-c3ccc(F)cc3)cn12 (stereo unspecified) | 17 | 0 | 0 | 0 | 0 | 0 | 61 | 21
CC1=C(C(=O)N(C)C)CC(CC(=O)NC2CCCCC2)C(=O)N1Cc1ccc(F)cc1 (stereo unspecified) | - | 0 | 0 | - | 0 | 0 | - | -
